Assay results as given in PubChem BioAssay (NCI).
The panel holds about 83,000 compounds, 20% with a hit somewhere; the sample as a whole holds those more often.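 The test compound was applied at a single concentration to cells in 96-well plates for 48 hours, and percent growth was recorded.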 A number with no mark means an inactive call. Calls of active or inactive are those of the source. The calls were made as follows: active = growth percent below 10; inactive = the rest.

Tested on: OVCAR-5 ovarian
Assay: NCI-60 one-dose screen, 48 h (100 = growth as untreated, 0 = no growth, -100 = all killed)
Conditions: 10 µM

Q: How did the growth turn out when `COc1cc2cc(C(=O)N3C[C@@H](CCl)c4c3cc(OC(=O)N3CCN(C)[C@@H]5CSSC[C@@H]53)c3ccccc43)[nH]c2c(OC)c1OC` was run?
A: Its growth is -6.69% (active).

Q: `C#CC[Se]C(=O)c1ccc2n[se]nc2c1` was tested. Which growth did it give?
A: The growth was 75.7%.

Q: How did the growth turn out when `CCOP(=O)(OCC)C(NC(C)=O)C(=O)SCCN` (stereo unspecified) was run?
A: The growth was 104%.

Q: With `COc1cc2cc(C(=O)N3C[C@@H](CCl)c4c3cc(OC(=O)N3CCN(C)[C@@H]5CSSC[C@H]53)c3ccccc43)[nH]c2c(OC)c1OC` as the molecule, how does the growth read?
A: Its growth is -20.4% (active).

Q: With `COc1ccc2cc([C@H](C)C(=O)[Se]CCC#N)ccc2c1` as the molecule, how does the growth read?
A: The growth was -31.8% (active).

Q: For `CC12CCC3(CCC(=O)NCCCNc4ccnc5cc(Cl)ccc45)[C@@](C)(OO[C@]3(C)O1)O2`, which growth is on record?
A: Its growth is 4.68% (active).

Q: Which growth does the source give for `COCCOCCOCCOc1ccc(-n2cc(CCCN(CCNc3ccnc4cc(Cl)ccc34)C(=O)CCC(=O)O[C@@H]3O[C@@H]4OC5(C)CC[C@H]6[C@H](C)CC[C@@H]([C@H]3C)[C@@]46OO5)nn2)cc1` here?
A: The growth was 52.2%.

Q: `C[C@H]1[C@@H](CC(=O)N[C@@H](Cc2coc3ccccc23)B(O)O)O[C@@H]2OC3(C)CC[C@H]4[C@H](C)CC[C@@H]1[C@@]24OO3` was tested. Which growth did it give?
A: The growth was -57.1% (active).

Q: Which growth does the source give for `COP(=O)(CC(F)(F)C(F)(F)F)OC` here?
A: The growth was 68.9%.

Q: How did the growth turn out when `CC(C)N=C([Se])NC(=O)c1ccccc1` was run?
A: The growth was -55.9% (active).

Q: How did the growth turn out when `CC[C@]12C=CCN3CC[C@@]4(c5ccc(OC)cc5N(C)[C@H]4[C@@](O)(C(=O)OC)[C@@H]1OC(=O)CCC[P+](C1CCCCC1)(C1CCCCC1)C1CCCCC1)[C@@H]32` was run?
A: The growth was 11%.

Q: With `CC1=C(CCC=NNC(N)=O)C2=C(C)C3(CC3)[C@@](C)(O)C(=O)C2=C1` as the molecule, how does the growth read?
A: The growth was -35.8% (active).

Q: How did the growth turn out when `CC[C@@]12CC(C(=O)OC)=C3Nc4cc5c(cc4[C@@]34CCN(C[C@H]3O[C@H]31)[C@@H]24)[C@@H]1[C@H](O5)[C@@H](O)[C@@]2(CC)CC(C(=O)OC)=C3Nc4cc(OC)ccc4[C@@]34CCN1[C@@H]24` was run?
A: Its growth is 34.3%.

Q: How did the growth turn out when `O=C(/C=C/c1ccc(Cl)cc1)c1nc2ccccc2n1Cc1ccc(F)cc1` was run?
A: The growth was 19.1%.

Q: How did the growth turn out when `O=C(NC([Se])=NC1CCCCC1)c1ccc2c(c1)OCO2` was run?
A: Its growth is 72%.

Q: How did the growth turn out when `COc1ccc(/C=C/C(=O)c2nc3ccccc3n2Cc2ccc(Br)cc2)cc1` was run?
A: The growth was 89.6%.

Q: With `COC(=O)CCn1c(-c2ccc(-n3cc(-c4ccc(O[C@H]5O[C@@H]6OC7(C)CC[C@H]8[C@H](C)CC[C@@H]([C@H]5C)[C@@]68OO7)cc4)nn3)cc2)nc2ccccc21` as the molecule, how does the growth read?
A: Its growth is 36.6%.

Tested on: OVCAR-4 ovarian
Assay: as above
Conditions: 10 µM

Q: `O=C(/C=C/c1ccco1)c1nc2ccccc2n1Cc1ccc(Br)cc1` was tested. Which growth did it give?
A: Its growth is 46.5%.

Q: How did the growth turn out when `O=C(/C=C/c1ccco1)c1nc2ccccc2n1Cc1ccc(F)cc1` was run?
A: The growth was 48%.

Q: How did the growth turn out when `COc1cc2cc(C(=O)N3C[C@@H](CCl)c4c3cc(OC(=O)N3CCN(C)[C@@H]5CSSC[C@@H]53)c3ccccc43)[nH]c2c(OC)c1OC` was run?
A: The growth was -6.86% (active).

Q: With `C#CC[Se]C(=O)c1ccc2n[se]nc2c1` as the molecule, how does the growth read?
A: Its growth is 74.5%.

Q: For `O=C(/C=C/c1ccc(Cl)cc1Cl)c1nc2ccccc2n1Cc1ccc(F)cc1`, which growth is on record?
A: The growth was 63.2%.

Q: `O=C(/C=C/c1ccc(Cl)cc1)c1nc2ccccc2n1Cc1ccc(Br)cc1` was tested. Which growth did it give?
A: Its growth is 68.5%.

Q: With `CCOP(=O)(OCC)C(NC(C)=O)C(=O)SCCN` (stereo unspecified) as the molecule, how does the growth read?
A: Its growth is 110%.

Q: Which growth does the source give for `COc1cc2cc(C(=O)N3C[C@@H](CCl)c4c3cc(OC(=O)N3CCN(C)[C@@H]5CSSC[C@H]53)c3ccccc43)[nH]c2c(OC)c1OC` here?
A: Its growth is -54.7% (active).

Q: For `COc1ccc2cc([C@H](C)C(=O)[Se]CCC#N)ccc2c1`, which growth is on record?
A: Its growth is -44.3% (active).

Q: `CC12OOC(C)(OO1)C2CCC(=O)OCCNc1ccnc2cc(Cl)ccc12` (stereo unspecified) was tested. Which growth did it give?
A: The growth was -39.8% (active).

Q: `CC(C)N=C([Se])NC(=O)c1cccs1` was tested. Which growth did it give?
A: The growth was 83%.

Q: With `Cc1ccc2[nH]c(=S)n(-c3ccc(F)cc3)c(=O)c2c1` as the molecule, how does the growth read?
A: Its growth is 104%.

Q: How did the growth turn out when `CCOC(=O)C1=C(Nc2ccccc2)C(=O)OC12C(=O)Nc1ccccc12` (stereo unspecified) was run?
A: Its growth is 107%.

Q: For `CC12CCC3(CCC(=O)NCCCNc4ccnc5cc(Cl)ccc45)[C@@](C)(OO[C@]3(C)O1)O2`, which growth is on record?
A: The growth was 33.1%.

Q: How did the growth turn out when `CC[C@]12C=CCN3CC[C@@]4(c5ccc(OC)cc5N(C)[C@H]4[C@@](O)(C(=O)OC)[C@@H]1OC(=O)CCCC[P+](C1CCCCC1)(C1CCCCC1)C1CCCCC1)[C@@H]32` was run?
A: Its growth is 12.4%.

Q: `CC(=O)Oc1ccccc1C(=O)[Se]C(=NC(C)C)NC(C)C` was tested. Which growth did it give?
A: Its growth is -56% (active).

Q: With `COCCOCCOCCOc1ccc(-n2cc(CCCN(CCNc3ccnc4cc(Cl)ccc34)C(=O)CCC(=O)O[C@@H]3O[C@@H]4OC5(C)CC[C@H]6[C@H](C)CC[C@@H]([C@H]3C)[C@@]46OO5)nn2)cc1` as the molecule, how does the growth read?
A: Its growth is 45.7%.

Q: `C[C@H]1[C@@H](CC(=O)N[C@@H](Cc2coc3ccccc23)B(O)O)O[C@@H]2OC3(C)CC[C@H]4[C@H](C)CC[C@@H]1[C@@]24OO3` was tested. Which growth did it give?
A: The growth was 18.3%.

Q: For `COP(=O)(CC(F)(F)C(F)(F)F)OC`, which growth is on record?
A: Its growth is -13.4% (active).

Q: Which growth does the source give for `CC12OOC(C)(OO1)C2CCC(=O)NCCNc1ccnc2cc(Cl)ccc12` (stereo unspecified) here?
A: Its growth is 96.8%.

Q: Which growth does the source give for `CC[C@]12C=CCN3CC[C@@]4(c5ccc(OC)cc5N(C)[C@H]4[C@@](O)(C(=O)OC)[C@@H]1OC(=O)CCC[P+](c1ccc(C)cc1)(c1ccc(C)cc1)c1ccc(C)cc1)[C@@H]32` here?
A: Its growth is -73.5% (active).

Q: How did the growth turn out when `CC(C)N=C([Se])NC(=O)c1ccccc1` was run?
A: Its growth is 3.7% (active).

Q: Which growth does the source give for `CC[C@]12C=CCN3CC[C@@]4(c5ccc(OC)cc5N(C)[C@H]4[C@@](O)(C(=O)OC)[C@@H]1OC(=O)CCC[P+](C1CCCCC1)(C1CCCCC1)C1CCCCC1)[C@@H]32` here?
A: The growth was 17.7%.

Q: Which growth does the source give for `CC1=C(COCCOC(=O)c2ccc(S(=O)(=O)F)cc2)C2=C(C)C3(CC3)[C@@](C)(O)C(=O)C2=C1` here?
A: The growth was -23% (active).

Q: For `CC[C@]12C=CCN3CC[C@@]4(c5ccc(OC)cc5N(C)[C@H]4[C@@](O)(C(=O)OC)[C@@H]1OC(=O)CCCC[P+](c1ccc(OC)cc1)(c1ccc(OC)cc1)c1ccc(OC)cc1)[C@@H]32`, which growth is on record?
A: The growth was -37.7% (active).

Q: `CC1=C(CCC=NNC(N)=O)C2=C(C)C3(CC3)[C@@](C)(O)C(=O)C2=C1` was tested. Which growth did it give?
A: Its growth is -38.1% (active).

Q: With `CC[C@@]12CC(C(=O)OC)=C3Nc4cc5c(cc4[C@@]34CCN(C[C@H]3O[C@H]31)[C@@H]24)[C@@H]1[C@H](O5)[C@@H](O)[C@@]2(CC)CC(C(=O)OC)=C3Nc4cc(OC)ccc4[C@@]34CCN1[C@@H]24` as the molecule, how does the growth read?
A: The growth was 5.36% (active).

Q: `CCOP(=O)(CC(F)(F)C(F)(F)F)OCC` was tested. Which growth did it give?
A: Its growth is -14.9% (active).

Q: `CC1=C2C(=C[C@@](C)(COP(=O)(Oc3ccccc3)Oc3ccccc3)[C@@H]2O)C(=O)[C@@](C)(O)C12CC2` was tested. Which growth did it give?
A: The growth was -72.9% (active).

Q: `CC(=O)Oc1ccccc1C(=O)NC([Se])=NC1CCCCC1` was tested. Which growth did it give?
A: Its growth is -13.3% (active).

Q: How did the growth turn out when `C[C@H]1[C@H](OC(=O)CCC(=O)N(CCCc2cn(-c3ccc(CN4CCOCC4)cc3)nn2)CCNc2ccnc3cc(Cl)ccc23)O[C@@H]2OC3(C)CC[C@H]4[C@H](C)CC[C@@H]1[C@@]24OO3` was run?
A: Its growth is 45.9%.

Q: With `O=C(/C=C/c1ccc(Cl)cc1)c1nc2ccccc2n1Cc1ccc(F)cc1` as the molecule, how does the growth read?
A: Its growth is 58.8%.

Q: For `CC1=C(CCC=O)C2=C(C)C3(CC3)[C@@](C)(O)C(=O)C2=C1`, which growth is on record?
A: Its growth is -97.4% (active).

Q: `O=C(NC([Se])=NC1CCCCC1)c1ccc2c(c1)OCO2` was tested. Which growth did it give?
A: Its growth is 70.5%.

Q: How did the growth turn out when `C[C@H]1[C@H](OC(=O)CCC(=O)N(CCCc2cn(-c3ccc(C#N)cc3)nn2)CCNc2ccnc3cc(Cl)ccc23)O[C@@H]2OC3(C)CC[C@H]4[C@H](C)CC[C@@H]1[C@@]24OO3` was run?
A: The growth was 41.9%.

Q: Which growth does the source give for `C[C@H]1[C@@H](Oc2ccc(-c3cn(-c4ccnc5cc(Cl)ccc45)nn3)cc2)O[C@@H]2OC3(C)CC[C@H]4[C@H](C)CC[C@@H]1[C@@]24OO3` here?
A: The growth was 40.9%.

Q: With `COc1ccc(/C=C/C(=O)c2nc3ccccc3n2Cc2ccc(Br)cc2)cc1` as the molecule, how does the growth read?
A: The growth was 66.1%.

Q: `COC(=O)CCn1c(-c2ccc(-n3cc(-c4ccc(O[C@H]5O[C@@H]6OC7(C)CC[C@H]8[C@H](C)CC[C@@H]([C@H]5C)[C@@]68OO7)cc4)nn3)cc2)nc2ccccc21` was tested. Which growth did it give?
A: Its growth is 34.2%.

Q: For `C[C@H]1[C@H](OC(=O)CCC(=O)N(CCCc2cn(-c3ccc([N+](=O)[O-])cc3)nn2)CCNc2ccnc3cc(Cl)ccc23)O[C@@H]2OC3(C)CC[C@H]4[C@H](C)CC[C@@H]1[C@@]24OO3`, which growth is on record?
A: The growth was 41.8%.
